From PubChem BioAssay
PABP polyA inh = PABP-poly(A) binding inhibition; P11940; inhibition, % at 35 µM; PABP-poly(A) RNA binding, fluorescence polarization; actives 1% (n = 290,000);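 also: calls also rest on retests at 20 µM and on dose response follow-up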
eIF4H FP inh = inhibitors of RNA binding by human eIF4H; actives 0.94% (n = 290,000); inhibition, % at 35 µM; Q15056; eIF4H fluorescence polarization binding assay;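 also: calls also rest on retests at 20 µM and on dose response follow-up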
PABP1 MLLE inh = blocks PAM2 peptide binding to the PABP1 MLLE domain; P11940; GST-MLLE / FITC-PAM2 fluorescence polarization; inhibition, % at 20 µM; actives 0.36% (n = 360,000); in the data active = inhibition above about 35%, passing the limit was not always enough;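 also: plate controls were DMSO wells with GST-MLLE for no effect and wells lacking GST-MLLE protein for full effect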
eIF4E-4G inh = inhibitors of eIF4E and eIF4G interaction in translation initiation. inhibition, % at 21.7 µM. actives 0.37% (n = 220,000). AID 782. P63073+Q04637. TR-FRET eIF4E-eIF4GI(517-606) binding, 2 h;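 active = inhibition above about 30%, limit read from the data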;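 also: 0% = full FRET control wells and 100% = background wells lacking eIF4GI fragment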
PERK inh = blocks human PERK kinase; AID 1416; inhibition, % at 5.6 µM; CHO PERK-DD fusion, SEAP luminescence translation reporter; actives 0.17% (n = 220,000); Q9NZJ5;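 active = inhibition above the mean inhibition of all tested compounds plus 3 SD, set separately per screening campaign, cut at about 2.9% in these data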;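 also: PERK kinase domain activated by AP20187 dimerizer at 100 nM; 0% = DMSO with dimerizer and 100% = rapamycin at 8.4 µM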
Active calls of the source: *; i = inactive; ? = inconclusive; . = no result given; + = active, no number. Hits are enriched below; roughly 1.6% of the tested compounds scored in any of these assays. Unless noted, no rule for the calls is given here.

SMILES | PABP polyA inh | eIF4H FP inh | PABP1 MLLE inh | eIF4E-4G inh | PERK inh
O=C1NC(=S)CN1c1ccccc1 | 4 | 13 | 57* | 1 | 1
CC(CC(=O)NC1CCCC1)c1ccccc1 (stereo unspecified) | 50* | -6 | 2 | -1 | 1
COCCNc1nc(-c2cc(C)n(CCc3ccc(OC)cc3)c2C)cs1 | -1 | 88 | -61 | 14 | 0
O=C1/C(=C/c2ccco2)N=C(N2CCCCC2)N1c1ccccc1 | + | 88* | -5 | 15 | 0
COc1cccc(Oc2ccc(N)cn2)c1 | ? | ? | -14 | 3 | 0
CCN(CC)S(=O)(=O)c1cc(C(=O)Nc2cccnc2)ccc1Cl | -1 | 1 | 1 | 0 | -1
COc1cc(/C=C(\C#N)C(=O)NCC2CCCO2)ccc1O (stereo unspecified) | 59* | + | -19 | -2 | 1
CCc1ccc(C(=O)NNC(=O)OC)cc1 | -6 | 0 | -8 | 72* | 0
Cc1ccc(C)c(OCC(=O)Nc2cc(C(=O)O)cc(C(=O)O)c2)c1 | -5 | -7 | 4 | 2 | 3.4*
CC1C2(C)OC(=N)C(C#N)(C(C)O2)C1(C#N)C#N (stereo unspecified) | 18 | 48 | 64* | 1 | 2
O=C(/C=C/c1ccco1)NC1=NCCS1 | + | ? | 35 | 9 | 0
Cc1nc2ccccn2c1C(=O)N=Nc1c(O)n(CCC(C)C)c2ccccc12 | 4 | -6 | -3 | 2 | 0
O=C(N/N=C/c1cccc(OCc2ccccc2)c1)c1cccs1 | -8 | -11 | 13 | 5 | -1
COc1ccc(C(=O)N/N=C(\C)c2ccc3c(c2)C2C=CCC2C(c2ccccc2)N3)cc1 (stereo unspecified) | -1 | -4 | 11 | 8 | -1
CCc1noc(C)c1C(=O)N1CCN(S(=O)(=O)c2ccccc2C(F)(F)F)CC1 | . | . | 88* | . | .
Cn1cc(C(=O)N/N=C/C(Br)=C/c2ccccc2)ccc1=O | 0 | -2 | -18 | -4 | 0
O=c1cc(-c2ccccc2Cl)oc2cccc(O)c12 | 8 | -6 | 7 | -6 | 1
CCOCCCNC(=S)N1CCC(NC(=O)c2ccco2)CC1 | 68* | -8 | -23 | 0 | 0
Cc1cc(C)cc(NC(=S)NC(=O)Cc2ccccc2)c1 | . | . | 32 | . | .
COc1ccc(OC)c(-c2csc(NC(=O)Cc3ccc(F)cc3)n2)c1 | -11 | -12 | -1 | . | .
C/C(O)=C(\C#N)c1nnc2n1CCCCC2 | -1 | -1 | -11 | -4 | 2
O=C(NCC1CCCO1)c1nn2c(C(F)(F)F)cc(-c3ccco3)nc2c1Cl (stereo unspecified) | -2 | 2 | 60 | . | .
COC(=O)C1C(O)=C(C=Nc2ccccc2)C(=O)CC1(C)C (stereo unspecified) | -14 | -4 | 3 | 1 | 1
CN1CCN(C2=CC(=O)OC23CCCCC3)CC1 | -7 | -1 | 1 | 84* | 1
COc1ccc(/C=C2\C(=O)ON=C2c2ccccc2)cc1 | 4 | -6 | 36 | . | .
SMILES | PABP polyA inh | eIF4H FP inh | PABP1 MLLE inh | eIF4E-4G inh | PERK inh
C=CCn1c(C)cc(C(=O)CSc2nc3ccccc3[nH]2)c1C | 12 | 13 | -50 | 0 | 0
Cc1cccc(S(=O)(=O)N2CN(Cc3ccco3)c3nc4ccccc4nc32)c1 | 20* | 54* | -11 | -6 | 0
CCOC(=O)c1c(-c2ccc(C)o2)csc1NC(=S)NC(=O)c1ccc(F)cc1 | 4 | 6 | 46* | 17 | 0
N#C/C(=C\c1ccc(OCc2ccc(Br)cc2)cc1)C(=O)Nc1cccc(C(=O)O)c1 | 0 | 4 | 9 | . | .
CCc1ccc(OCC(=O)Nc2cccc3c2CCCC3)cc1 | 51* | ? | 4 | 0 | 1
O=C(CSc1ccsc1[N+](=O)[O-])N1CCN(c2ccccc2)CC1 | -1 | 50 | 12 | 19 | 0
COc1ccccc1N1CC(C(=O)Nc2ccc3c(c2)OCO3)CC1=O (stereo unspecified) | 12 | 3 | -4 | 1 | 0
COc1ccc2oc(=Nc3cc(F)ccc3F)c(C(N)=O)cc2c1 | 73* | + | 12 | -8 | 1
CCc1ccc(CN(C)C(=O)C2CCC(=O)N(CCc3ccc(OC)cc3)C2)nc1 (stereo unspecified) | -4 | 3 | 11 | . | .
CCOc1ccc(C(=S)N2CCOCC2)cc1OC | -3 | 0 | 21 | 2 | 0
O=c1oc2ccccc2cc1-c1nc2ccccc2o1 | -9 | 3 | -2 | 6 | 1
O=C(O)CSc1nc2sc3c(c2c(=O)n1-c1ccccc1)CCC3 | 7 | 8 | -4 | -8 | 0
CCCSC1=N/C(=C\C=C\c2ccco2)C(=O)S1 | 101* | 94* | -13 | 3 | 0
CCN(CC)c1ccc(/C=C(\C#N)c2ccccn2)cc1 | 0 | 54 | -140 | -2 | 0
CC(=O)NS(=O)(=O)c1ccc(NC(=O)/C=C/c2ccccc2)cc1 | 6 | 2 | 1 | 0 | 0
Cc1cc2cc(CNC(=O)c3ccc(S(=O)(=O)N4CCOCC4)cc3)ccc2n1C | -15 | 18 | 47* | 2 | 0
Cc1cc(=O)n2ccccc2c1C#N | -4 | -2 | 3 | 5 | 1
CCc1nnc(NC(=O)c2cc(-c3ccccn3)nc3ccccc23)s1 | -4 | -15 | -1 | 2 | 0
COc1ccc(/C=N/Nc2cc(N3CCCC3)nc(N3CCCC3)n2)cc1 | -10 | 23 | 54* | 0 | 0
FC(F)(F)c1cccc(NC(=S)Nc2cccc(NC(=S)Nc3cccc(C(F)(F)F)c3)n2)c1 | 5 | 3 | 47* | -3 | 0
Cc1cc(C)n2cc(CSc3nc4ccccc4[nH]3)nc2n1 | -5 | 15 | -16 | 3 | 0
Cc1n[nH]c(=O)nc1NCc1ccc(Cl)cc1 | 5 | -2 | -1 | -2 | 0
CNc1cccccc1=S | 61* | 101* | 49* | 10 | 0
COc1cccc(N=Cc2ccc(O)cc2O)c1 | ? | ? | -28 | 3 | 2
COc1ccc(C2=NNC(c3cc(Cl)cc4c3OCOC4)C2)c(O)c1 (stereo unspecified) | 13 | 52* | . | -2 | 0
Cc1onc(-c2c(F)cccc2Cl)c1C(=O)NC(=S)Nc1c(C)n(C)n(-c2ccccc2)c1=O | 22 | -3 | 45* | 0 | -1
COc1ccc(CN2CC(=O)N3[C@H]4c5ccccc5OC[C@@H]4[C@H](c4ccccc4)[C@]3(C)C2=O)cc1 | . | . | 43* | . | .
CCC(C)(C)NC(=O)C(c1ccco1)N(C(=O)Cn1nnc2ccccc21)c1ccc2c(c1)OCO2 (stereo unspecified) | -1 | 0 | -10 | 0 | -1
O=C(CSc1ccc(-c2cccnc2)nn1)c1ccc([N+](=O)[O-])cc1 | -2 | 1 | 45* | -1 | -1
